# Data: PubChem BioAssay
# Some of the results follow. Activity calls are given as the source filed them.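 Rule for the calls, unless noted: active = inhibition reaching about 45% at 4 µM in either replicate (limit read from the data); inactive = the rest.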
# Columns and labels:
# [1] = PMA/ionomycin-induced NF-kB reporter inhibitors, Jurkat retest, confirmation, T-cell NF-kB inhibitor project, cell-based, luminescence, single concentration (AID 435020); settings: Jurkat NF-kB luciferase, 16 h, at 4 µM, stronger effect = higher value;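 note: plate controls were PMA/ionomycin stimulated DMSO wells for no effect and unstimulated DMSO wells for full effect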
# [2] = inhibition of Brca1/Bard1 split-luciferase complementation, confirmation, counter-screen for Mdm2/MdmX interaction inhibitor project, luminescence, single concentration (AID 504668; call rule not given here); settings: Brca1/Bard1 bimolecular luciferase complementation counterscreen, at 8 µM, stronger effect = higher value
# [3] = Peg3 promoter reporter inhibitors, retest, confirmation, cell-based, HeLa, luciferase reporter, single concentration (AID 602417;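 active = at 20 µM dose, 40% or more inhibition averaged across four replicates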); settings: HeLa PEG-Prom luciferase reporter, luminescence, overnight; at 20 µM; stronger effect = higher value
# [4] = HIF-2a reporter inhibitor retest, confirmation, luminescence, 786-0 RCC cells (AID 651580;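 active = mean inhibition across four replicates of at least 40 percent at the single tested concentration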); settings: HIF-2a luciferase reporter luminescence, overnight, at 18.8 µM, stronger effect = higher value
# [5] = HIF-1a luciferase reporter signal reduction – MiaPaCa-2 cells, single concentration, counter-screen for HIF-2a inhibitor project, confirmation (AID 651589;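 active = mean inhibition of the reporter signal across four replicates at the single tested dose of 50% or more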); settings: MiaPaCa-2 HIF-1a luciferase reporter, desferoxamine, overnight; at 18.8 µM; stronger effect = higher value
# PEG-3 [6] = biological target: PEG-3 (UniProt Q6IN02); assay: Peg3 promoter luciferase inhibitors, potency, dose response, cell-based, HeLa, CREF/GAPDH counter-screen panel (AID 624167); settings: CREF/GAPDH counter-screens; HeLa PEG-Prom luciferase reporter, overnight, run 1, dose range 1, at 100 µM (top of the series) unless noted
# Chain of PEG-3 (Q6IN02 whole entry, looked up): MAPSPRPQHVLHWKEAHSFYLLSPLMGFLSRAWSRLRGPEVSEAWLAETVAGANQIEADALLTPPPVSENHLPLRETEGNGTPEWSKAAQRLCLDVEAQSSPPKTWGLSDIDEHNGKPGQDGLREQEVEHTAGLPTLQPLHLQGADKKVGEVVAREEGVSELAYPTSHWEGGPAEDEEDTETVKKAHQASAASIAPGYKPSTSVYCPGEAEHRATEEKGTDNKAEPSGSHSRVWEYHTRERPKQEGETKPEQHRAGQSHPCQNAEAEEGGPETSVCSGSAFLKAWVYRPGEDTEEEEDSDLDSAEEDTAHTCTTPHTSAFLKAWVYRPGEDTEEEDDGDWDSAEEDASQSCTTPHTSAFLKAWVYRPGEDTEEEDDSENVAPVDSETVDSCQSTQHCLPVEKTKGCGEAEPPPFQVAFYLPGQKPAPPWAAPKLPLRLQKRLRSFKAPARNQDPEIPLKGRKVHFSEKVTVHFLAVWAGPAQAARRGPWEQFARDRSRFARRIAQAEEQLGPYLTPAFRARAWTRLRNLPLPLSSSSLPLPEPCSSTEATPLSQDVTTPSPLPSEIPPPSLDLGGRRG
# PEG-3 [7] = biological target: PEG-3 (UniProt Q6IN02); assay: as above; settings: CREF/GAPDH counter-screens; HeLa PEG-Prom luciferase reporter, overnight, run 2, dose range 1, at 100 µM (top of the series) unless noted
# Rat fibroblasts (CREF) [8] = assay: as above; settings: CREF/GAPDH counter-screens; run 1, dose range 1, at 100 µM (top of the series)
# Rat fibroblasts (CREF) [9] = assay: as above; settings: CREF/GAPDH counter-screens; run 2, dose range 1, at 100 µM (top of the series)
# [10] = biological target: COP9 signalosome complex subunit 5 (Homo sapiens) (UniProt Q92905); assay: Csn5 deneddylation inhibitors, confirmation, biochemical, fluorescence polarization, single concentration, SCF-Nedd8OG substrate (AID 720654; in the data active = inhibition above about 50%;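 note: 0% = DMSO with enzyme and 100% = no enzyme wells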); settings: Csn5 deneddylation of SCF-Nedd8OG, 90 min, at 16.6 µM, stronger effect = higher value
# Chain of COP9 signalosome complex subunit 5 (Homo sapiens) (Q92905 whole entry, looked up, one chain of several): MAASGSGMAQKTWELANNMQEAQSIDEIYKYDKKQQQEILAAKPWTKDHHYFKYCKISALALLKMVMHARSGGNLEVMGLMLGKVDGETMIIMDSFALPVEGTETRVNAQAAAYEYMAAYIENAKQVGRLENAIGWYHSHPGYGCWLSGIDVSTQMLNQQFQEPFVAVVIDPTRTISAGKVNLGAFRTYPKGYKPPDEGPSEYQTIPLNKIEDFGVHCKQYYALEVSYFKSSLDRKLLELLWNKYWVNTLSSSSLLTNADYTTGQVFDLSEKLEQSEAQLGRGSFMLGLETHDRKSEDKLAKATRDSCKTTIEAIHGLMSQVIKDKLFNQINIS
# [11] = biological target: 72 kDa type IV collagenase (Homo sapiens) (UniProt P08253); assay: MMP-2 protease inhibition counter-screen, confirmation, counter-screen for CSN deneddylation inhibitor project, biochemical, fluorescence, single concentration (AID 720655;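 active = corrected plate-normalized z-score of 5 or more, or -5 or less, or inhibition of 15% or more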;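 note: plate controls were DMSO wells with enzyme for no effect and buffer wells lacking MMP-2 for full effect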); settings: recombinant MMP-2, FRET substrate fluorescence, 60 min; at 16.6 µM
# Chain of 72 kDa type IV collagenase (Homo sapiens) (P08253 whole entry, looked up): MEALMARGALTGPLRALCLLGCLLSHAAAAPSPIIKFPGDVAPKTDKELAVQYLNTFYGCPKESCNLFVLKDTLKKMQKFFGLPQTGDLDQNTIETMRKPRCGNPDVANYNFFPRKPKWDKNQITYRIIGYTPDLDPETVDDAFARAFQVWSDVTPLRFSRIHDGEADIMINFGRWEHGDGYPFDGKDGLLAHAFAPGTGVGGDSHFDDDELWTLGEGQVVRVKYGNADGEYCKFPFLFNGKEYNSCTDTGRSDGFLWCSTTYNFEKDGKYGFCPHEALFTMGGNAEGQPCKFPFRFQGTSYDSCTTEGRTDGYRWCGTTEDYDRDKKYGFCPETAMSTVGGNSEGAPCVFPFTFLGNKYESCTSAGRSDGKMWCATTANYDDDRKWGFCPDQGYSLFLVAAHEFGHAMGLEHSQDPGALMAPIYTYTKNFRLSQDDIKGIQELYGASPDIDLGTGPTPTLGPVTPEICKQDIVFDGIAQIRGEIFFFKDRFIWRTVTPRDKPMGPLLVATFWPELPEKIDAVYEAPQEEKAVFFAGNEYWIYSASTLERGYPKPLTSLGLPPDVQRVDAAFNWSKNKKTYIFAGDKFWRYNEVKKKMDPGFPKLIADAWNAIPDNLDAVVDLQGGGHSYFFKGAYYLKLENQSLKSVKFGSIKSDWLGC
# Prothrombin (Bos taurus) = Prothrombin (Bos taurus) (UniProt P00735); assay: bovine thrombin inhibition counter-screen, confirmation, counter-screen for CSN deneddylation inhibitor project, biochemical, fluorescence polarization, single concentration (AID 720656;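 active = inhibition at or above a set limit, with a fluorescence interference ratio between 0.5 and a set maximum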); settings: bovine thrombin cleavage of Ub4-pepOG, at 16.6 µM, stronger effect = higher value
# Chain of Prothrombin (Bos taurus) (P00735 whole entry, looked up): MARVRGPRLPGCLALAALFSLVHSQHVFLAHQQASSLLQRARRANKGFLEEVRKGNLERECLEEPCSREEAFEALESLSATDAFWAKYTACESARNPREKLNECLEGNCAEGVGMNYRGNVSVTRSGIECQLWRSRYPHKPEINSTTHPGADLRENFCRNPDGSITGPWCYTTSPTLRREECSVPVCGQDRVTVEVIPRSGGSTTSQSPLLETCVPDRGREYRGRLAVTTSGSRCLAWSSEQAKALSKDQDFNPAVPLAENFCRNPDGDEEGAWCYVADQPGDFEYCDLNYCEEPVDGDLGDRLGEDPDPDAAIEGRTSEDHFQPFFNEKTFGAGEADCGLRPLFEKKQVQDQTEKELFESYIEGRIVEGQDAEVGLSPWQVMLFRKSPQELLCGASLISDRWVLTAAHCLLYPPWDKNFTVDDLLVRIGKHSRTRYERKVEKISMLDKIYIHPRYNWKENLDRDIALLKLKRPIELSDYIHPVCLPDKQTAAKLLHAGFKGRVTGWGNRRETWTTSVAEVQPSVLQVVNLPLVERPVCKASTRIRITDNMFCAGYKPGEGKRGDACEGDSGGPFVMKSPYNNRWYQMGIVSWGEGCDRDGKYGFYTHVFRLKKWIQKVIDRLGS
# [12] = activators of apoptotic CHOP UPR arm, confirmation, cell-based, CHO-CHOP luciferase reporter, single concentration (AID 463112; in the data active = activation above about 33%;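 note: 0% = DMSO wells and 100% = tunicamycin 10 µg/mL wells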); settings: CHO-CHOP cells, CHOP-luciferase reporter luminescence; at 10 µM; stronger effect = higher value; percent of tunicamycin response, DMSO as zero
# [13] = biological target: Carboxy-terminal domain RNA polymerase II polypeptide A small phosphatase 1 (Homo sapiens) (UniProt Q9GZU7); assay: Scp-1 binding by thermal shift, confirmation, orthogonal assay for Scp-1 inhibitor project, biophysical, differential scanning fluorimetry (AID 540329;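 active = substances whose mean melting-temperature shift, as a percentage of the reference inhibitor's shift, reaches about 5.3%, limit read from the data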;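 note: 0% = Tm of DMSO wells and 100% = Tm with sodium orthovanadate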); settings: Recombinant SCP1, Sypro Orange thermal shift Tm; at 40 µM; stronger effect = higher value
# [14] = biological target: Sentrin-specific protease 8 (Homo sapiens) (UniProt Q96LD8); assay: SENP8 protease inhibitors, retest, confirmation, biochemical, luminescence, single concentration (AID 488912;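 active = mean inhibition across replicates above about 50%, limit read from the data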); settings: Recombinant SENP8, Z-RLRGG-aminoluciferin luminescence, 60 min; at 12.5 µM; stronger effect = higher value
# Chain of Sentrin-specific protease 8 (Homo sapiens) (Q96LD8 whole entry, looked up): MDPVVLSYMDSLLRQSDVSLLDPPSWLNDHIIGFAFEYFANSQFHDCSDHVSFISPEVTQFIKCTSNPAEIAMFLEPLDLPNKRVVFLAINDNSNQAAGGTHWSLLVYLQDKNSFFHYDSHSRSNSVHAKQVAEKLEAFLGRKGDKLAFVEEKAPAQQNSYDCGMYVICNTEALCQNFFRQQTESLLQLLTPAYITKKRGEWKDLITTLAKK
# [15] = biological target: Sentrin-specific protease 6 (Homo sapiens) (UniProt Q9GZR1); assay: SENP6 protease inhibitors, confirmation, biochemical, luminescence, single concentration (AID 488915;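 active = mean inhibition above about 50% in the one-dose retest, limit read from the data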); settings: recombinant SENP6, Z-RLRGG-aminoluciferin luminescence; at 12.5 µM; stronger effect = higher value
# Chain of Sentrin-specific protease 6 (Homo sapiens) (Q9GZR1 628-1112 limits assumed): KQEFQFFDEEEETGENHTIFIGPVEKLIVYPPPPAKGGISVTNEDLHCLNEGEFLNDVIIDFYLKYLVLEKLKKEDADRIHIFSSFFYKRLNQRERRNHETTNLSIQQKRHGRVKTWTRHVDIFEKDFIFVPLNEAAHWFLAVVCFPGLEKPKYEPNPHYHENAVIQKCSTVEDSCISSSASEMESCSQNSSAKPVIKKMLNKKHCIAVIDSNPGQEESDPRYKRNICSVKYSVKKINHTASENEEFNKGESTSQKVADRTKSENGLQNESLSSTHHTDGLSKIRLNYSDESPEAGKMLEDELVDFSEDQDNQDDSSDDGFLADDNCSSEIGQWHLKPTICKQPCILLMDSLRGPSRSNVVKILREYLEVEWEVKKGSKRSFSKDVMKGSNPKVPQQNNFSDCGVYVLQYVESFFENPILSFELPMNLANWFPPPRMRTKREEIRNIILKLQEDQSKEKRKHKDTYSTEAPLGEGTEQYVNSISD
# [16] = biological target: Sentrin-specific protease 7 (Homo sapiens) (UniProt Q9BQF6); assay: SENP7 protease inhibitors, retest, confirmation, biochemical, luminescence, single concentration (AID 488917;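 active = mean inhibition above about 50% in the one-dose retest, limit read from the data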); settings: recombinant SENP7, Z-RLRGG-aminoluciferin luminescence, 40 min; at 12.5 µM; stronger effect = higher value
# Chain of Sentrin-specific protease 7 (Homo sapiens) (Q9BQF6 706-1050 limits assumed): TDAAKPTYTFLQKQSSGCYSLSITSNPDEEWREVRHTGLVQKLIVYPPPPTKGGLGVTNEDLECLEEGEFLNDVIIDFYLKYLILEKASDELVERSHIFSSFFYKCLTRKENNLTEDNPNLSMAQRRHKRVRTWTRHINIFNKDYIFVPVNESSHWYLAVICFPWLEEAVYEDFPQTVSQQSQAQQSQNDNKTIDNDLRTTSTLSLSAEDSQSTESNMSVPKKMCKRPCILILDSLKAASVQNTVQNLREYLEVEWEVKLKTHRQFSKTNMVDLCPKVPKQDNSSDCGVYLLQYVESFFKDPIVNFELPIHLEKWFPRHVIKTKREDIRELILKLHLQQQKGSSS
# Caspase-3 (Homo sapiens) = Caspase-3 (Homo sapiens) (UniProt P42574); assay: caspase-3 protease inhibitors, confirmation, selectivity assay for SENP inhibitor project, biochemical, single concentration (AID 488918;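 active = mean inhibition above about 50%, limit read from the data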;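 note: plate controls were enzyme with DMSO for no effect and wells without caspase-3 for full effect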); settings: purified caspase-3, Z-DEVD-aminoluciferin luminescence, 60 min; at 12.5 µM; stronger effect = higher value
# Chain of Caspase-3 (Homo sapiens) (P42574 28-227 limits assumed): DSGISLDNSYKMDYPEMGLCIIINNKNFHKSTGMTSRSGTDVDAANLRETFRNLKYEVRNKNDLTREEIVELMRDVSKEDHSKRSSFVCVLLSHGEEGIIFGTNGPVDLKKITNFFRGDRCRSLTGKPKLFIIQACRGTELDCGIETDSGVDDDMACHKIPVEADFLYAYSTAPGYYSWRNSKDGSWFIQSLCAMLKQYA
# [17] = luciferase luminescence interference by compounds, confirmation, artefact control for SENP inhibitor project, biochemical, single concentration, SENP8 reaction pre-completed (AID 488919;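 active = mean inhibition above about 50% when retested at one dose, limit read from the data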;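 note: plate controls were DMSO wells with completed reaction for no effect and substrate without enzyme for full effect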); settings: Pre-incubated SENP8/Z-RLRGG-aminoluciferin, at 12.5 µM, stronger effect = higher value
# [18] = biological target: Protein Mdm4 (Homo sapiens) + E3 ubiquitin-protein ligase Mdm2 (Homo sapiens) (UniProt O15151+Q00987); assay: retested Mdm2-MdmX interaction blockers, confirmation, cell-based, luminescence, single concentration, set 2 (AID 504601;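 active = mean inhibition of the luminescence signal across two replicates at or above 26 percent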); settings: SaOS-2 split-luciferase Mdm2/MdmX complementation, at 8 µM, stronger effect = higher value
# Chain of Protein Mdm4 (Homo sapiens) + E3 ubiquitin-protein ligase Mdm2 (Homo sapiens) (O15151 whole entry, looked up): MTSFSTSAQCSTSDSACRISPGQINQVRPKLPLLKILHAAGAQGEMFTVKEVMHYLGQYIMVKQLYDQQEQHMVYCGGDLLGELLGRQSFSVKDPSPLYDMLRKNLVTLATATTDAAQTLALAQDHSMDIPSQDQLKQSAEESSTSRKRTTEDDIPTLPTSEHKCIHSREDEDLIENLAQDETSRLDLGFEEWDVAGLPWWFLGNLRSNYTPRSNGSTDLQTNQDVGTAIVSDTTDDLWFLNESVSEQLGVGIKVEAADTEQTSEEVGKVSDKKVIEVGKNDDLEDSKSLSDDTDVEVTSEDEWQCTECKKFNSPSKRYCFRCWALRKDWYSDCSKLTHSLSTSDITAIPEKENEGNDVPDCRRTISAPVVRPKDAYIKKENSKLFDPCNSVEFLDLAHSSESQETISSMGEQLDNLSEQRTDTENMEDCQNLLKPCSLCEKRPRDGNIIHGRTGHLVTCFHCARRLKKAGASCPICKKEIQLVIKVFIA
# Chain of Protein Mdm4 (Homo sapiens) + E3 ubiquitin-protein ligase Mdm2 (Homo sapiens) (Q00987 whole entry, looked up): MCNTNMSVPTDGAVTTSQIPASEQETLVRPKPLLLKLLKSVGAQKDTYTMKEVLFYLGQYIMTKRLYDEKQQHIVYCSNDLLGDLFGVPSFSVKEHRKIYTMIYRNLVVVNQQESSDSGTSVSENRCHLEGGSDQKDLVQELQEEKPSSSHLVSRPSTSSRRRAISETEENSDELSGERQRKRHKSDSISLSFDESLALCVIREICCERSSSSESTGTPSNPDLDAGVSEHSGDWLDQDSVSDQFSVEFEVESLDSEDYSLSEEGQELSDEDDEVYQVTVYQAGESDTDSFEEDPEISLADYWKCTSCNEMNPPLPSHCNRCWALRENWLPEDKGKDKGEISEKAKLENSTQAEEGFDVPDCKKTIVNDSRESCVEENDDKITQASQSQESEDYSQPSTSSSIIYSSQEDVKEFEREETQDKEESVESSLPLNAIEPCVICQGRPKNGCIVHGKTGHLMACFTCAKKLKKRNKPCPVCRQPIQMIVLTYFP
# [19] = biological target: Tumor necrosis factor receptor superfamily member 10B (Homo sapiens) (UniProt O14763); assay: caspase-8 TRAIL sensitization, hit retest, confirmation, cell-based, NB7+caspase-8, with/without TRAIL, luminescence panel (AID 651596; in the data active = activity above about 50%); settings: NB7 neuroblastoma + caspase-8, TRAIL sensitization, luminescence viability, with TRAIL, mean of runs, at 10 µM, stronger effect = higher value
# Chain of Tumor necrosis factor receptor superfamily member 10B (Homo sapiens) (O14763 whole entry, looked up): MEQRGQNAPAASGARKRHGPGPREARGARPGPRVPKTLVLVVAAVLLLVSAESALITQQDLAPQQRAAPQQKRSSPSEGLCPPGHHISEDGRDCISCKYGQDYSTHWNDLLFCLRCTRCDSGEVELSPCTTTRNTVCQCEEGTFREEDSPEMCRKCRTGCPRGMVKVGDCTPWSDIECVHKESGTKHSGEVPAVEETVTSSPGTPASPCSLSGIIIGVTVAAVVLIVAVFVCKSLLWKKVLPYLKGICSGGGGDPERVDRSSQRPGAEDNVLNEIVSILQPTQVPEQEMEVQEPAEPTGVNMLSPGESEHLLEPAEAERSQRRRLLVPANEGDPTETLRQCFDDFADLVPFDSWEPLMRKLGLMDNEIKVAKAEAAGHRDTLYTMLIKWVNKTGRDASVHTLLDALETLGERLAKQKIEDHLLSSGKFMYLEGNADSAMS
# [20] = as above; settings: NB7 neuroblastoma + caspase-8, without TRAIL, luminescence viability, without TRAIL, mean of runs, at 10 µM
# [21] = Apaf-1 inhibitors, single-dose retest, confirmation, biochemical, fluorescence, DEVD-Rh110, 20 µM (AID 504614;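 active = mean inhibition of at least 40% at 20 µM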;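 note: plate controls were DMSO wells for no effect and DEVD-CHO caspase inhibitor control wells for full effect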); settings: reconstituted apoptosome, caspase-3 DEVD-Rh110 fluorescence; at 20 µM; stronger effect = higher value
# [22] = Rh110 fluorescence interference by putative Apaf-1 inhibitors, confirmation, artefact control for Apaf-1 inhibitor project, biochemical, 20 µM (AID 504615;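 active = signal rise of 40% or more at 20 µM, treated as a fluorescence artifact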); settings: quenched caspase reaction, at 20 µM, stronger effect = higher value
# [23] = inhibitors of PAF-induced NF-kB signaling, retest, confirmation, cell-based, GFP fluorescence, single concentration (AID 602472; in the data active = inhibition above about 40%;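 note: stimulus PAF is a Pseudomonas aeruginosa filtrate and not platelet activating factor; plate controls were DMSO wells with stimulus for no effect and unstimulated DMSO wells for full effect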); settings: KKLEB CF airway cells, overnight, at 5 µM, stronger effect = higher value
# [24] = inhibitors of PAF-induced NFkB signaling in CF airway cells, dose response, cell-based, uHTS hits, panel, cytotoxicity readout (AID 624344); settings: CF bronchial epithelial cells, PAF-induced NFkB reporter inhibition, with PAF, run 1; at 79 µM (top of the series) unless noted
# [25] = as above; settings: CF bronchial epithelial cells, PAF-induced NFkB reporter inhibition, with PAF, run 2; at 79 µM (top of the series) unless noted
smiles,measurement,setting,value
COc1ccc(Nc2ncnc3ccc(Br)cc23)c(OC)c1,inhibition,[1],88.2% (active)
same,inhibition,[2],24.3% (active)
same,inhibition,[3],87.9% (active)
same,inhibition,[4],91.3% (active)
same,inhibition,[5],102% (active)
same,inhibition,PEG-3 [6],88.3%
same,inhibition,PEG-3 [7],91.8%
same,inhibition,Rat fibroblasts (CREF) [8],44.4%
same,inhibition,Rat fibroblasts (CREF) [9],38.7%
CC[n+]1cc(C)ccc1/C=C/c1ccc(N(C)C)cc1,inhibition,[1],46% (inactive)
same,inhibition,[10],56.8% (active)
same,inhibition,[11],-78.8% (active)
same,inhibition,Prothrombin (Bos taurus),63.1% (active)
O=C(CN1CCN(S(=O)(=O)c2cc(Cl)ccc2Cl)CC1)c1ccc(O)c(O)c1,activation,[12],21.2% (inactive)
N/C(=N\OC(=O)N1c2ccccc2Sc2ccccc21)c1ccc(Br)cc1,inhibition,[1],6.45% (inactive)
same,thermal shift relative to vanadate control,[13],-22.1% (inactive)
Cn1c(-c2ccc(C(=O)c3ccccc3)s2)nc2ccccc21,inhibition,[1],-108% (inactive)
same,inhibition,[14],0% (inactive)
same,inhibition,[15],11.3% (inactive)
same,inhibition,[16],17.8% (inactive)
same,inhibition,Caspase-3 (Homo sapiens),23% (inactive)
same,inhibition,[17],8.8% (inactive)
O=c1oc2ccccc2cc1-c1cn(-c2ccccc2)c(=S)[nH]1,inhibition,[1],80.8% (active)
same,inhibition,[14],39.3% (inactive)
same,inhibition,[15],47.9% (inactive)
same,inhibition,[16],81.7% (active)
same,inhibition,Caspase-3 (Homo sapiens),81.8% (active)
same,inhibition,[17],19.1% (inactive)
same,inhibition,[18],92% (active)
OCCCNc1nccc(-c2cc(Nc3cccc(Cl)c3)ncn2)n1,inhibition,[1],97% (active)
same,inhibition,[18],102% (active)
same,inhibition,[3],97.6% (active)
same,inhibition,PEG-3 [6],94%
same,inhibition,PEG-3 [7],97.4%
same,inhibition,Rat fibroblasts (CREF) [8],14.7%
same,inhibition,Rat fibroblasts (CREF) [9],62.3%
COc1ccc2cc1Oc1ccc(cc1)C[C@H]1c3cc(c(OC)cc3CCN1C)Oc1c(O)c(OC)cc3c1[C@H](C2)N(C)CC3,inhibition,[1],16.9% (inactive)
same,inhibition,[18],104% (active)
Cc1cc(C(=O)OCC(=O)NCc2ccco2)c(C)n1-c1ccccc1,inhibition,[1],6.4% (inactive)
same,thermal shift relative to vanadate control,[13],-3.06% (inactive)
Cc1c(NC(=O)CSc2cccc3cccnc23)c(=O)n(-c2ccccc2)n1C,activation,[12],123% (active)
O=C(Nc1nc2ccccc2s1)c1ccc2c(c1)OCO2,inhibition,[1],-106% (inactive)
same,inhibition,[14],66% (active)
same,inhibition,[15],95.1% (active)
same,inhibition,[16],97.4% (active)
same,inhibition,Caspase-3 (Homo sapiens),84.8% (active)
same,inhibition,[17],18.6% (inactive)
same,activity,[19],78.8%
same,activity,[20],76.8%
Cc1ccc(Cc2cnc(NC(=O)/C(C#N)=C/c3ccc(-c4cccc([N+](=O)[O-])c4)o3)s2)cc1,activation,[12],61.4% (active)
Cc1nc(NC(=O)c2ccc3c(c2)OCCO3)ccc1Br,inhibition,[1],-134% (inactive)
same,inhibition,[14],82.6% (active)
same,inhibition,[15],80.5% (active)
same,inhibition,[16],96.2% (active)
same,inhibition,Caspase-3 (Homo sapiens),74% (active)
same,inhibition,[17],64.5% (active)
CC1(C)CC(N2CCN(C(c3ccccc3)c3ccccc3)CC2)=CC(=[N+]2CCCCC2)C1,inhibition,[1],69.6% (active)
same,activity,[19],74.7%
same,activity,[20],56.2%
Cc1cccc(C)c1NC(=O)C(Cl)C(=O)c1ccccc1 (stereo not drawn),activation,[12],85.6% (active)
Cn1ccc(=Nc2ccc(NC(=O)c3ccc(N=c4ccn(C)c5ccc([N+](=O)[O-])cc45)cc3)cc2)cc1,inhibition,[1],-15.3% (inactive)
same,inhibition,[11],61.8% (active)
same,inhibition,Prothrombin (Bos taurus),-10.3% (inactive)
CCOC(=O)c1cnc(Nc2nc3ccccc3o2)nc1CSC(=S)N1CCCCC1,activation,[12],92.7% (active)
NC(N)=N/N=C/c1ccc(OCc2ccc(Cl)cc2Cl)cc1,inhibition,[1],-12.9% (inactive)
same,inhibition,[18],102% (active)
same,inhibition,[21],35.8% (inactive)
same,activation (fluorescence interference),[22],-0.23% (inactive)
same,activity,[19],58.8%
same,activity,[20],95.5%
CCCOC1CCCN(Cc2cn(C)nc2-c2ccccc2F)C1 (stereo not drawn),activation,[12],-0.8% (inactive)
Cc1ccc(Oc2nc(-c3ccccn3)nc3ccccc23)cc1,activation,[12],1.5% (inactive)
Cc1cccc(Nc2nc3c(S(=O)(=O)c4ccccc4)nnn3c3ccccc23)c1C,activation,[12],128% (active)
COC(=O)Cc1[nH]n(-c2nc3ccccc3s2)c(=O)c1C(C)=Nc1ccc(OC)cc1,inhibition,[1],79.2% (active)
same,inhibition,[2],26.2% (active)
same,inhibition,[3],86.3% (active)
same,inhibition,[4],82.3% (active)
same,inhibition,[5],92.7% (active)
same,activity,[19],47%
same,activity,[20],40.9%
Clc1cccc(Cl)c1OCCOCCNCc1ccccc1,inhibition,[1],86.6% (active)
same,inhibition,[2],33% (active)
CCc1ccc2c(c1)C1(NN=C(c3ccccc3)S1)C(=O)N2 (stereo not drawn),activation,[12],98.4% (active)
COc1cc(/C=C2/C(=O)ON=C2C)ccc1OCc1ccccc1F,activation,[12],3.58% (inactive)
COc1ccccc1-n1nnnc1S(=O)(=O)Cc1ccc(Cl)cc1,inhibition,[1],26.5% (inactive)
same,inhibition,[18],103% (active)
same,inhibition,[23],99.1% (active)
same,inhibition,[4],70.5% (active)
same,inhibition,[5],102% (active)
same,inhibition,[24],110%
same,inhibition,[25],104%
C=C(C)C(=O)O[C@H]1C/C(C)=C\C(=O)/C=C(\C)[C@H](O)[C@@H]2OC(=O)C(=C)[C@@H]21,inhibition,[1],34.6% (inactive)
same,inhibition,[18],103% (active)
same,inhibition,[4],61.8% (active)
same,inhibition,[5],108% (active)
NC(=O)c1c(NC(=O)c2ccccc2)sc2c1CCCC2,inhibition,[1],-110% (inactive)
same,activity,[19],51.6%
same,activity,[20],58%
COc1cccc(/C=N/NC(=O)c2[nH]nc3c2CCc2ccccc2-3)c1O,inhibition,[1],39.9% (inactive)
same,inhibition,[2],27% (active)
same,inhibition,[10],20.6% (inactive)
same,inhibition,[11],34.7% (active)
same,inhibition,Prothrombin (Bos taurus),30.2% (active)
